Measurements from PubChem BioAssay AID449762 (Southern Research Specialized Biocontainment Screening …, 2010).
Screen size: about 330,000 compounds; about 1,900 (0.58%) were called active. About 4% were inconclusive and are not listed. Cut-off read from the data, not from the text of the source: inconclusive = inhibition above about 70% without an active follow-up result; inactive = below that. Not all results are given here. Measured potencies and affinities stand elsewhere.

Experiment: M. tuberculosis growth inhibition, HTS (AID 449762);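 note: bacterial growth assessed after seven days of incubation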
Conditions: M. tuberculosis H37Rv growth inhibition, 7H9 media; at 25 µM; stronger effect = higher value

SMILES	inhibition
CCn1c(=O)c2c(nc3n2CCCN3CCc2ccccc2)n(C)c1=O	6.27% (inactive)
COc1ccc(Cc2c(C)nc(N)nc2Cl)cc1	8.87% (inactive)
Cc1nc(N)nc(Cl)c1Cc1ccc(Cl)cc1	0.95% (inactive)
COc1cc(OC)cc(C(=O)NCC(=O)OCC(=O)N2CCc3ccccc32)c1	5.39% (inactive)
Cc1cc2c(nn1)CCc1c-2no[n+]1[O-]	-1.95% (inactive)
O=C(CN1CCN(c2nc(-c3ccccc3)cs2)CC1)Nc1ccc2c(c1)OCO2	-7.77% (inactive)
O=C(CN1CCN(c2ncccn2)CC1)NCc1ccc2c(c1)OCO2	-8.33% (inactive)
O=C1C2CC=C(Cl)CC2C(=O)N1CC1Cc2ccccc2CO1 (configuration not stated)	-2.11% (inactive)
N#Cc1cccc(NC(=O)CCc2ccc(S(=O)(=O)N3CCOCC3)cc2)c1	2.35% (inactive)
CCOc1ccc2nc(N3CCCC(C(=O)NCCCN4C(C)CCCC4C)C3)sc2c1 (configuration not stated)	6.54% (inactive)
CCOc1ccc(CCNC(=O)C2CCN(c3nnc(-n4cccc4)s3)CC2)cc1	-2% (inactive)
OCC[C@H]1C[C@@H](O)[C@H](O)[C@@]2(Cc3ccccc3CO2)O1	-8.04% (inactive)
O=C(CSc1nnc(Nc2ccccc2F)s1)NC(=O)CN1CCCC1=O	-10.7% (inactive)
Cc1nn(Cc2cccc(C(=O)Nn3cc([N+](=O)[O-])cn3)c2)c(C)c1[N+](=O)[O-]	10.2% (inactive)
COc1ccc(OCc2cccc(C(=O)NN)c2)cc1	5.13% (inactive)
CC1CCN(C(=O)Cn2nnc(-c3ccccc3)n2)CC1	5.98% (inactive)
Cc1ccsc1/C=C1/SC(N2CC(C)OC(C)C2)=NC1=O (configuration not stated)	68.3% (inactive)
O=C1N=C(N2CCCC2)S/C1=C\c1ccccc1	0.89% (inactive)
Cc1ccsc1/C=C1\SC(N2CC(C)OC(C)C2)=NC1=O (configuration not stated)	67.9% (inactive)

SMILES	inhibition
CC(C)(C)c1ccc(/C=C2/SC(N3CCCC3)=NC2=O)cc1	24.7% (inactive)
COC(=O)C(CCCN1C(=O)c2ccccc2C1=O)(NC(C)=O)c1nnn(C)n1 (configuration not stated)	-2.74% (inactive)
COC(=O)c1cccc(-c2noc(-c3ccccc3F)n2)c1	-2.87% (inactive)
Cc1ccc(NC(=O)c2sccc2-n2cccc2)c(Cl)c1	4.85% (inactive)
Cc1cccc(NC(=O)c2sccc2-n2cccc2)c1C	6.88% (inactive)
Cc1ccc2cc(CN(c3ccccc3C)S(=O)(=O)c3ccccc3)c(=O)[nH]c2c1	11.1% (inactive)
Nc1sccc1C(=O)c1ccccc1	-3.41% (inactive)
CNC(=O)c1ccsc1NC(=O)c1ccccc1	-14.7% (inactive)
COc1ccc(CCNCC(O)COc2ccc(Cl)cc2)cc1OC (configuration not stated)	-0.15% (inactive)
Cc1cc(OCC(O)CNC(C)(C)C)ccc1Cl (configuration not stated)	-5.73% (inactive)
Cc1cc(C)c(OCC(=O)OCC(=O)NC2CCCCCCC2)c(C)c1	-6.93% (inactive)
CCN(CC)S(=O)(=O)c1ccc(C(=O)NNC2=NS(=O)(=O)c3ccccc32)cc1	-5.34% (inactive)
COc1ccccc1N1CCN(Cc2nc3ccsc3c(=O)[nH]2)CC1	-2.58% (inactive)
O=c1[nH]c(CN2CCN(c3ccccc3Cl)CC2)nc2ccsc12	6.57% (inactive)
COC(=O)C1=C(c2c(C)noc2C)C[C@@H]2CC[C@H]1N2C(=O)N1CCC(C)CC1	-12.5% (inactive)
COc1ccc(-c2nnc(SCc3ccc(C(=O)O)cc3)n2C)cc1OC	2.72% (inactive)
COc1ccc(C(=O)C2CCN(C(=S)NCC3CCCO3)CC2)cc1 (configuration not stated)	0.55% (inactive)
CC(C)=CCC[C@](C)(O[C@@H]1O[C@H](CO[C@@H]2OC[C@@H](O)[C@H](O)[C@H]2O)[C@@H](O)[C@H](O)[C@H]1O)C1CC[C@]2(C)C1[C@H](O)CC1[C@@]3(C)CC[C@H](O[C@@H]4O[C@H](CO)[C@@H](O)[C@H](O)[C@H]4O)C(C)(C)C3CC[C@]12C (some centres not stated)	1.5% (inactive)
CC(C)=CCC[C@](C)(O)C1CC[C@]2(C)C1[C@H](O)CC1[C@@]3(C)CC[C@H](O[C@@H]4O[C@H](CO)[C@@H](O)[C@H](O)[C@H]4O[C@@H]4O[C@H](CO)[C@@H](O)[C@H](O)[C@H]4O)C(C)(C)C3CC[C@]12C (some centres not stated)	-2.47% (inactive)

SMILES	inhibition
N#Cc1cc(Nc2c(N)nc[nH]c2=O)c([N+](=O)[O-])cc1C#N	-9.11% (inactive)
CCc1ccccc1OCCCOc1ccc(OC)cc1	3.7% (inactive)
Cc1[nH]c2ccccc2c1C(=O)COC(=O)c1ccccc1O	-1.43% (inactive)
O=C(COC(=O)c1ccc([N+](=O)[O-])s1)NCc1ccccc1	40.3% (inactive)
CC(C)[C@H](NC(N)=O)C(=O)NNC(=O)COc1cccc(C(F)(F)F)c1	-1.74% (inactive)
CC(C)NC(=O)COc1ccc(OCc2ccccc2)cc1	-4.33% (inactive)
CCOC(=O)C(=O)Nc1ccc(OCc2ccccc2)cc1	62.7% (inactive)
CCOc1ccc(NC(C)=O)cc1	3.93% (inactive)
CC(C)Oc1ccc(NC(N)=O)cc1	-11.6% (inactive)
Cc1ccc(S(=O)(=O)n2nc(-n3c(C)ccc3C)c3c(F)cccc32)c2ccccc12	11.8% (inactive)
O=C(N/N=C/C=C/c1ccc([N+](=O)[O-])cc1)c1cccs1	3.01% (inactive)
O=C(N/N=C/C=C/c1ccccc1[N+](=O)[O-])c1cccs1	-11.8% (inactive)
Cc1noc(NS(=O)(=O)c2ccc(NC(=O)C(C)(C)C)cc2)c1C	3.27% (inactive)
C=CCNC(=O)Cc1ccc(S(=O)(=O)N2CCOCC2)s1	-1.17% (inactive)
COc1cc(C(C)=O)ccc1OCC(O)Cn1nc(C)c(Br)c1C (configuration not stated)	3.09% (inactive)
NS(=O)(=O)c1ccc(CNC(=O)c2ccc3ccccc3n2)cc1	7.68% (inactive)
O=C(Cc1cn2ccsc2n1)Nc1nc2c(s1)CCCC2	-0.56% (inactive)
O=C(Cc1cn2ccsc2n1)Nc1nc2c(s1)CN(Cc1ccccc1)CC2	-6% (inactive)
COc1ccc(S(=O)(=O)Nc2c3ccccc3nc(=O)n2-c2ccccc2)cc1	5.16% (inactive)
